The entries come from a sample that favours hits as a whole.
SARS PLpro yeast = SARS-CoV PLP inhibition in yeast; S. cerevisiae expressing SARS-CoV PLpro, growth rescue; Potency, µM (titrated, usually from 32.9 µM), inactives show top-dose activity, positive = growth rescue, usual class: activators; 330,000 compounds, 0.19% hits; AID 485353; calls by dose curve; also: potency is read from the fitted curve at half-maximal effect; 0% is about no effect; nearly all actives have a fitted effect of over 55% in size
AmpC inh no detg = blocks E. coli AmpC beta-lactamase in detergent-free assay; P00811; AmpC nitrocefin hydrolysis, absorbance 480 nm, 0.0001% Triton; 330,000 compounds, 0.52% hits; AID 485341; Potency, µM (top dose mostly 57.1 µM), for the others: at the top dose activity change, negative = inhibition, actives largely listed as inhibitors;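 also: potency is read from the fitted curve at half-maximal effect; plate controls were no compound for no effect and no enzyme for full effect; nearly all actives have a fitted effect of over 20% in size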
Target sequence (P00811 whole entry, looked up): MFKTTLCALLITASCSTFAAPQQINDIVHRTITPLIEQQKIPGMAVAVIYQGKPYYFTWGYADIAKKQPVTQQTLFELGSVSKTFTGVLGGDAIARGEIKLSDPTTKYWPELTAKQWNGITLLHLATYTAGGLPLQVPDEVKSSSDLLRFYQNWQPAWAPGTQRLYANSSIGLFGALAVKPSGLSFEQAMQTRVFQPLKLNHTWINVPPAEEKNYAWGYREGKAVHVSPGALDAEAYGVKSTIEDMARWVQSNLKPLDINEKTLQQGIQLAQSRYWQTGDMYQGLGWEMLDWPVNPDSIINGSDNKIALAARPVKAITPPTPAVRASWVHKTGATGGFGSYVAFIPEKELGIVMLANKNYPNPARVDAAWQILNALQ
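AmpC (5.3 nM in the dispensed reagent) in 20 mM phosphate pH 7.0 with 0.01% (detergent screen) or 0.0001% Triton X-100 was preincubated with compounds for 15 min at room temperature. Nitrocefin was then added from an 800 uM solution, and hydrolysis was followed at 480 nm.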
CHX counter = counter-screen for Shiga toxin inhibitors: cycloheximide protein synthesis inhibition. AID 2314. cell reporter, cycloheximide protein synthesis inhibition counterscreen. 300,000 compounds, 12% hits. max response, %; in the data active = max response mostly above about 13%, no sharp cut-off; inactive = mostly below about 14%; also: read at 38.3 µM for the half of the compounds with a filed dose; 0% is about no effect
Shiga toxin inh = blocks Shiga toxin action in Vero cells; 290,000 compounds, 9.2% hits; Vero cells, Shiga toxin protein synthesis inhibition reporter; inhibition, % at 38.7 µM; AID 2315; in the data active = inhibition mostly above about 28%, no sharp cut-off; inactive = mostly below about 43%; also: 0% is about no effect
AMA1-RON2 inh = disrupts binding of P. falciparum AMA1 to RON2; AlphaScreen AMA1-biotinylated RON2 peptide binding; Potency, µM (titrated, usually from 58.2 µM), inactives show at the highest dose activity change, negative = inhibition, hits mostly inhibitors; 360,000 compounds, 0.2% hits; AID 720542;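 also: potency is read from the fitted curve at half-maximal effect; 0% = vehicle wells and -100% = peptide control; nearly all actives have a fitted effect of over 45% in size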
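AMA1 (3D7) with his tag at 25 nM final met compounds first, then biotinylated RON2 peptide at 25 nM; detection used donor plus acceptor beads, 10 µg/mL apiece, read by AlphaScreen after 30 min at room temperature.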
AmpC detergent = blocks E. coli AmpC beta-lactamase in detergent assay. P00811. AmpC hydrolysis of nitrocefin, absorbance 480 nm, 0.01% Triton. Potency, µM (doses to about 114 µM), inactives show top-dose activity change, negative = inhibition, hits mostly inhibitors. 370,000 compounds, 0.041% hits. AID 485294;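 also: potency is read from the fitted curve at half-maximal effect; 0% = no-compound wells and -100% = no-enzyme wells; nearly all actives have a fitted effect of over 25% in size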
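20 mM phosphate pH 7.0 + 0.01% (detergent screen) or 0.0001% Triton X-100; 5.3 nM AmpC reagent; cpd preinc 15 min RT; nitrocefin (800 uM stock) to start; A480 q20 s × 4 min; Activity was normalised to no-enzyme and no-compound control wells.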
* hit, by the source's call; [ ] = dose if it differs, or a comment. Unless noted, calls follow the shape of the dose curve; as a rule, active = well fitted curve in the direction sought with a large enough effect; inconclusive = small, poorly fitted or top-dose-only effect, or another doubt; inactive = no such curve, though single readings can be large; an effect the other way counts as inactive or inconclusive.

For Cc1cnc(NC(=O)CSc2ccccc2)s1 the results were SARS PLpro yeast -8%, AmpC inh no detg -24%, CHX counter 30*, Shiga toxin inh 41, AMA1-RON2 inh 4% and AmpC detergent 1%.
Screening O=C(O)c1cc(N/N=C/c2cccs2)ccc1Cl returned SARS PLpro yeast 0%, AmpC inh no detg -26%, CHX counter 49*, Shiga toxin inh 95* and AmpC detergent -6%.
For Cc1ccc(NC(=O)Nc2nnc(-c3ccccc3F)s2)cc1 the results were SARS PLpro yeast 2%, AmpC inh no detg -15%, CHX counter 18, Shiga toxin inh 19, AMA1-RON2 inh 6% and AmpC detergent -10%.
Screening CC(=O)Nc1ccc(NC(=O)N2CCOCC2)cc1 returned AMA1-RON2 inh 0%.
O=C(Oc1cccc2cccnc12)c1cccc([N+](=O)[O-])c1 was read as SARS PLpro yeast -1%, AmpC inh no detg -5%, CHX counter -5, Shiga toxin inh -18, AMA1-RON2 inh 71% and AmpC detergent 7%.
Screening C/C(=N\Nc1ccc(Cl)c(C(=O)O)c1)c1cccc2ccccc12 returned SARS PLpro yeast -1%, AmpC inh no detg -29%, CHX counter 12*, Shiga toxin inh 45, AMA1-RON2 inh -30% and AmpC detergent inconclusive.
For N#CCSc1nnc(-c2sc3ccccc3c2Cl)o1 the results were SARS PLpro yeast -9%, AmpC inh no detg -23%, CHX counter 42*, Shiga toxin inh 61, AMA1-RON2 inh 0% and AmpC detergent 1%.
For Cc1cc(CN2CCN(c3ccc(F)cc3)CC2)cs1 the results were AmpC detergent -5%.
For O=C(Cc1ccccc1)Nc1ccc(NC(=O)c2cccs2)cc1 the results were SARS PLpro yeast -6%, AmpC inh no detg -52%, CHX counter 15, Shiga toxin inh 25, AMA1-RON2 inh 5% and AmpC detergent -4%.
`CC1CCCCC1NC(=O)COC(=O)/C=C/c1ccc2c(c1)OCO2` (centres undefined) gave SARS PLpro yeast 15%, AmpC inh no detg -33%, CHX counter 2, Shiga toxin inh -3, AMA1-RON2 inh -7% and AmpC detergent -6%.
O=C(Nc1nnc(C(F)(F)F)s1)c1c(F)cccc1F was read as SARS PLpro yeast -4%, AmpC inh no detg -7%, CHX counter 11, Shiga toxin inh -4, AMA1-RON2 inh 8% and AmpC detergent -5%.
Fc1cccc(Cl)c1/C=N/Nc1ccccn1 was read as SARS PLpro yeast 0%, AmpC inh no detg -17%[11.4 µM], CHX counter 10, Shiga toxin inh 58, AMA1-RON2 inh 21% and AmpC detergent inconclusive.
C/C(=N\N1CCN(c2ccccc2)CC1)c1ccco1 was read as SARS PLpro yeast -1%, AmpC inh no detg -6%, CHX counter 28*, Shiga toxin inh active, AMA1-RON2 inh inconclusive and AmpC detergent 4%.
CN(C)c1ccc(/C=C/C(=O)c2ccccc2)cc1[N+](=O)[O-] was read as SARS PLpro yeast 3%, AmpC inh no detg -29%, CHX counter 62*, Shiga toxin inh active, AMA1-RON2 inh inconclusive and AmpC detergent inconclusive.
Screening Cc1cc(C(=O)NC(C)CCC(C)C)c2ccccc2n1 (centres undefined) returned SARS PLpro yeast -2%, AmpC inh no detg 46%, CHX counter 4, Shiga toxin inh -4, AMA1-RON2 inh 7% and AmpC detergent 2%.
Screening COc1ccc2cc(CO)c(Cl)nc2c1 returned SARS PLpro yeast -2%, AmpC inh no detg -7%, CHX counter 14, Shiga toxin inh 2, AMA1-RON2 inh 0% and AmpC detergent -14%.
Screening CCOC(=O)C1(Cc2cccc(OC)c2)CCCN(Cc2cc(OC)c(O)c(OC)c2)C1 (centres undefined) returned SARS PLpro yeast 10%, AmpC inh no detg 52%, CHX counter 12, Shiga toxin inh -8, AMA1-RON2 inh -9% and AmpC detergent -26%.
For COc1ccc2c(n1)Sc1nc3ccccc3nc1N2 the results were SARS PLpro yeast -5%, AmpC inh no detg -22%, CHX counter 56*, Shiga toxin inh 75*, AMA1-RON2 inh 3% and AmpC detergent -6%.
For Cc1occc1C(=O)N/N=C/c1cccc2ccccc12 the results were SARS PLpro yeast -7%, AmpC inh no detg 39%, CHX counter 44*, Shiga toxin inh 87*, AMA1-RON2 inh 8% and AmpC detergent -5%.
Screening CCOc1ccc(S(=O)(=O)Nc2nc3ccc(OC)cc3s2)cc1 returned SARS PLpro yeast 5%, AmpC inh no detg -30%, CHX counter -2, Shiga toxin inh -6, AMA1-RON2 inh 1% and AmpC detergent -10%.
`Cc1ccc(C(=O)N/N=C\c2c(C)nn(-c3ccccc3)c2Cl)cn1` gave SARS PLpro yeast -22%, AmpC inh no detg -11%, CHX counter 15, Shiga toxin inh 15, AMA1-RON2 inh 0% and AmpC detergent -14%.
`CN(C(=O)c1ccc(NC(=O)Cc2ccc(NC(=O)C3CCN(C(=O)C4CC4)CC3)cc2)cc1)C1CC1` gave SARS PLpro yeast -5%, AmpC inh no detg 41%, AMA1-RON2 inh -14% and AmpC detergent -9%.
For COc1ccc2nc(NC(=O)CS(=O)(=O)Cc3ccccc3)sc2c1 the results were SARS PLpro yeast 2%, AmpC inh no detg -38%[11.4 µM], CHX counter 3, Shiga toxin inh -2, AMA1-RON2 inh -11% and AmpC detergent -7%.
For COc1ccc(-c2cnn3c(N)c(S(=O)(=O)C(C)(C)C)cnc23)cc1 the results were SARS PLpro yeast -7%, AmpC inh no detg 19%, CHX counter 32*, Shiga toxin inh 40, AMA1-RON2 inh 52% and AmpC detergent -2%.
Screening COc1ccc(-c2cn3cccnc3n2)cc1F returned SARS PLpro yeast -15%, AmpC inh no detg -15%, CHX counter 44*, Shiga toxin inh 51*, AMA1-RON2 inh 4%[11.6 µM] and AmpC detergent -1%.
`CN(C)S(=O)(=O)Oc1cccc(C(=O)Nc2ccc([N+](=O)[O-])cc2)c1` gave SARS PLpro yeast 2%, AmpC inh no detg -16%, CHX counter 50*, Shiga toxin inh 79*, AMA1-RON2 inh 20% and AmpC detergent -6%.
For O=C(OCC(=O)c1ccc[nH]1)c1ccc2ccccc2n1 the results were SARS PLpro yeast -5%, AmpC inh no detg -18%, CHX counter 19*, Shiga toxin inh 18, AMA1-RON2 inh 5% and AmpC detergent -10%.
For Cc1ccc(NC(=O)CS(=O)c2ccccc2N)c(C)c1 (centres undefined) the results were SARS PLpro yeast 2%, AmpC inh no detg -4%, CHX counter 38*, Shiga toxin inh 35, AMA1-RON2 inh 13% and AmpC detergent 2%.

Screening results deposited in PubChem BioAssay by National Center for Advancing Translational Sciences (NCATS).
